{"source": "PubChem BioAssay (NCI)", "note": "This is part of a sample that, as a whole, favours compounds with a hit. Of some 83,000 tested, about 20% had one in any assay.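 In brief: 96-well plates, 48 h treatment, single concentration, percent growth endpoint.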 Unmarked numbers belong to inactive results. The source made the active and inactive calls. The calls were made as follows: active = growth percent below 10; inactive = the rest."}
{"tested_on": "MDA-MB-468 breast", "experiment": "NCI-60 one-dose screen, 48 h (100 = growth as untreated, 0 = no growth, -100 = all killed)", "conditions": "10 µM unless noted"}
{"molecule": "COc1ccccc1-n1cc(C#N)c(N)c1C(=O)c1ccc(C)cc1", "growth": "46.2%"}
{"molecule": "CC(C)CC(NC(=O)OCC1c2ccccc2-c2ccccc21)C(=O)O", "note": "(centres undefined)", "growth": "103%"}
{"molecule": "N#Cc1c(N)c(C(=O)c2ccc3c(c2)OCCO3)n2c1CCCC2", "growth": "35.5%"}
{"molecule": "c1cn2cc(-c3ccc4ncn(C5CCCCC5)c4c3)nc(-c3ccc4c(c3)ncn4C3CCCCC3)c2n1", "growth": "-20.2% (active)"}
{"molecule": "CCSc1ccc(C2C(Br)C(=O)N2c2cc(OC)c(OC)c(OC)c2)cc1", "note": "(centres undefined)", "growth": "27.7%"}
{"molecule": "CCN(CC)CCC(CNc1ccnc2cc(Cl)ccc12)c1ccc(O)cc1", "note": "(centres undefined)", "growth": "81.1%"}
{"molecule": "Cc1ccc(S(=O)(=O)NCCCNc2nccc(-c3c(-c4cccc(F)c4)nc4occn34)n2)cc1", "growth": "55.6%"}
{"molecule": "CCc1ccc(C2=C/C(=C/c3ccccc3)C(=O)N2CCc2ccc(S(N)(=O)=O)cc2)cc1", "growth": "109%"}
{"molecule": "CC[C@H](C)[C@@H](C(=O)OC)n1cc(CNC(=O)[C@@H](Cc2ccccc2)NC(=O)OCc2ccccc2)nn1", "growth": "99%"}
{"molecule": "Cc1ccc(-c2c3c(N)nc(-c4ccncc4)nc3nc3c2c(C)nn3-c2ccccc2)cc1", "growth": "43.6%"}
{"molecule": "COC(=O)C(C)Oc1ccc(OC#N)cc1", "note": "(centres undefined)", "growth": "99%"}
{"molecule": "c1ccc2cc(Cn3c(-c4ccc5ccccc5c4)[n+](Cc4ccc5ccccc5c4)c4ccccc43)ccc2c1", "growth": "-42.9% (active)"}
{"molecule": "O=C(NCCN1CCCC1)c1ccc(-c2nc3ccc4[nH]ncc4c3c3c2CCCC3)cc1", "growth": "-43.9% (active)"}
{"molecule": "CCNC(=O)Oc1ccc(/C(=C(/C)Cc2ccc(OC)cc2)c2ccc(OCCN(CC)CC)cc2)cc1", "growth": "46.6%"}
